# Laboratory results taken from PubChem BioAssay.
# Where “and” joins values, the source holds several entries; their conditions need not be identical. Equal entries are not always repeated. A structure can be active in one record and inactive in another. Calls of active or inactive are those of the source. Unless noted, no stated cut-off is given here; in the data, active means inhibition above about 80%; inactive means the rest.
# Experiments:
# [1] = viability loss with induced miR-34 in A549 – imaging, A549 dox-inducible miR-34, nuclei and caspase counts, primary screen (AID 1347080;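 active means compounds whose cell count with miR-34 switched on is under 0.7 times the count with it off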); details: A549 miR-34 inducible, Hoechst nuclei count, 48 h
# [2] = MELAS cybrid and Rieske KO viability enhancers – cell-based, MELAS cybrids, Rieske KO mouse fibroblasts, CellTiter-Glo, primary screen (AID 1508586;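 active means mean z-score across replicates of 1.96 or higher in either the MELAS or the Rieske mutant cell line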;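 further: z relative to plate mean and SD of compound and empty wells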); details: low glucose
# [3] = growth inhibition, single agent or in combination, cell-based, chromothripsis tumors, cisplatin or BGB combos (AID 1671449); details: LFS_MB_P medulloblastoma cells;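 further: cells exposed for 96 hours; 0% = vehicle DMSO and 100% = killing by high DMSO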
# [4] = growth inhibition, single agent and combos, cell-based, chromothripsis tumors, cisplatin or BGB combos (AID 1671450); details: HDN33 neuroblastoma cells, stronger effect = higher value;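 further: cells exposed to compound for four days; 0% = vehicle DMSO and 100% = cell killing by high DMSO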
# [5] = growth inhibition, single agents and combos, ICB984, cell-based, cisplatin or BGB combos, synergistic combos for chromothripsis tumors (AID 1671451; call rule not given here;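 further: cells exposed for 96 hours before readout; 0% = vehicle DMSO and 100% = killing by high DMSO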); details: ICB984 medulloblastoma cells, drug combinations, stronger effect = higher value
# [6] = growth inhibition, single agents and combos, LFS_MB_1R, cell-based, cisplatin or BGB combos, synergistic combos for chromothripsis tumors (AID 1671452); details: LFS_MB_1R medulloblastoma cells, stronger effect = higher value;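 further: cells exposed for 96 hours before readout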
# [7] = growth inhibition, single agents and combos, HTB85, cell-based, BGB or cisplatin IC20 combos, synergistic combos for chromothripsis tumors (AID 1671453); details: HTB85 osteosarcoma cells, drug combinations, stronger effect = higher value;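 further: cells exposed for 96 hours before readout; 0% = vehicle DMSO and 100% = high DMSO killing control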
# [8] = growth inhibition, single agents and combos, CRL2098, cell-based, BGB or cisplatin IC20 combos, synergistic combos for chromothripsis tumors (AID 1671454); details: CRL2098 osteosarcoma cells, drug combinations, stronger effect = higher value;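 further: cells exposed for 96 h before readout; 0% = vehicle DMSO and 100% = killing by high DMSO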
# [9] = growth inhibition, single agents and combos, HD-MB03, cell-based, BGB or cisplatin IC20 combos, synergistic combos for chromothripsis tumors (AID 1671455; in the data active means inhibition above about 83%;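 further: 0% = vehicle DMSO and 100% = high DMSO as cytotoxic control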); details: HD-MB03 medulloblastoma cells, stronger effect = higher value
# [10] = growth inhibition, single agents and combos, UWB1.289, cell-based, BGB or cisplatin combos, synergistic combos for chromothripsis tumors (AID 1671456); details: UWB1.289 ovarian carcinoma cells, stronger effect = higher value;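 further: cells exposed to compound for four days; 0% = vehicle DMSO and 100% = killing by high DMSO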
# [11] = growth inhibition, single agents and combos, LFS_MB_2R, cell-based, cisplatin combos, synergistic combos for chromothripsis tumors (AID 1671457); details: LFS_MB_2R medulloblastoma cells, stronger effect = higher value;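 further: cells exposed to compound for four days before readout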
# [12] = growth inhibition, MDA-MB-436, cell-based, BGB or cisplatin combos, synergistic combos for chromothripsis tumors (AID 1671458; call rule not given here;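 further: cells exposed for 96 hours; 0% = vehicle DMSO and 100% = killing by high DMSO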); details: MDA-MB-436 breast carcinoma growth inhibition, drug combinations, stronger effect = higher value
# [13] = UWB1.289_BRCA1 ovarian cancer growth, cell-based, BGB or cisplatin combinations (AID 1671459); details: UWB1.289 BRCA1 ovarian carcinoma, drug combinations, stronger effect = higher value
# [14] = drug combination toxicity in non-malignant astrocytes – cell-based, BGB or cisplatin IC20 combos, cytotoxicity control for chromothriptic childhood tumor combination screen (AID 1671460); details: Human astrocytes, viability inhibition, drug combinations, at 0.5 µM, stronger effect = higher value;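 further: cells exposed to compounds for 96 hours before viability readout; 0% = vehicle and 100% = killing control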
# [15] = BT084 cell growth, single and combined drugs, ICGC_MB145, cisplatin and BGB IC40 combos (AID 1671461); details: BT084 medulloblastoma cells, drug combinations, stronger effect = higher value;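 further: cells exposed to drugs for 96 hours; 0% = vehicle DMSO and 100% = high DMSO full killing control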
# [16] = RCMB18 cell growth, single agent and combined, cisplatin and BGB IC40 combos (AID 1671462); details: RCMB18 medulloblastoma cells, stronger effect = higher value;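 further: cells exposed to compound for four days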
# [17] = CRL1545 cell growth, single agent and combined, cisplatin and BGB IC20 combos (AID 1671464); details: CRL1545 osteosarcoma cells, stronger effect = higher value;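 further: cells exposed to compound for 96 hours before readout; 0% = vehicle DMSO and 100% = high DMSO killing control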
# [18] = measured here: combination with BGB IC40, at 0.05 µM
# [19] = measured here: with BGB IC20 combination, at 0.5 µM
# [20] = measured here: with cisplatin IC20 combination, at 0.5 µM
# [21] = measured here: combination with cisplatin, at 0.5 µM
# [22] = measured here: combination with cisplatin, at 5 µM
smiles,measurement,setting,value
CC=C1NC(=O)C2CSSCCC=CC(CC(=O)NC(C(C)C)C(=O)N2)OC(=O)C(C(C)C)NC1=O (centres undefined),fold change,"[1]; stronger effect = lower value, cell number ratio, induced over uninduced",0.776 (inactive)
same,fold change,[1]; measured here: relative caspase fold change +Dox/-Dox,0.484
same,cell count,"[1]; measured here: total cells with miR-34 induction, stronger effect = lower value",596
same,cell count,[1]; measured here: total cells without miR-34 induction,768
same,z-score,"[2]; MELAS cybrid survival, CellTiter-Glo 48 h, stronger effect = higher value",0.102 (inactive)
same,z-score,"[2]; Rieske KO mouse fibroblast survival, CellTiter-Glo 72 h",-3.68
same,inhibition,"[3]; at 0.5 µM, stronger effect = higher value",-10.7% (inactive) and 88% (active)
same,inhibition,"[3]; measured here: combination with BGB IC20, at 0.005 µM",24.5% and 60%
same,inhibition,"[3]; measured here: combination with BGB IC40, at 0.005 µM",2.54% and 37.2%
same,inhibition,[3]; [18],74.1% and 67.4%
same,inhibition,"[3]; measured here: combination with cisplatin, at 0.5 µM, stronger effect = higher value",10.9% and 123%
same,inhibition,"[3]; measured here: combination with cisplatin, at 5 µM, stronger effect = higher value",118% and 111%
same,inhibition,"[4]; BGB combo, at 5 µM",99.8% and 99.9%
same,inhibition,[4]; at 0.5 µM,99.7% (active) and 99.8% (active)
same,inhibition,"[4]; cisplatin combo, at 5 µM",99.8% and 99.9%
same,inhibition,[4]; [19],99.7% and 99.8%
same,inhibition,[4]; [20],99.8% and 99.9%
same,inhibition,"[4]; single agent, at 5 µM",99.9%
same,inhibition,"[5]; BGB IC20 combo, at 0.005 µM",90.4% and 84.4%
same,inhibition,"[5]; BGB IC40 combo, at 0.005 µM",97.9% and 97.5%
same,inhibition,"[5]; BGB IC40 combo, at 0.05 µM",97% and 97.5%
same,inhibition,[5]; at 0.5 µM,-17.2% (inactive) and 63.7% (inactive)
same,inhibition,"[5]; cisplatin combo, at 0.05 µM",96.8% and 97.9%
same,inhibition,"[5]; cisplatin combo, at 0.5 µM",-7.95% and 70.2%
same,inhibition,"[5]; cisplatin combo, at 5 µM",85.1% and 97.2%
same,inhibition,"[5]; measured here: 5 uM single agent, at 5 µM",81.2% and 80.4%
same,inhibition,[6]; at 0.5 µM,95.1% (active) and 99.5% (active)
same,inhibition,[6]; [18],91.6% and 93.4%
same,inhibition,[6]; [21],100% and 110%
same,inhibition,[6]; [22],98.8% and 99.1%
same,inhibition,[7]; at 0.5 µM,99.8% (active)
same,inhibition,"[7]; measured here: with BGB IC20, at 0.5 µM",99.8%
same,inhibition,"[7]; measured here: with BGB IC20, at 5 µM",99.9%
same,inhibition,"[7]; measured here: with cisplatin IC20, at 0.5 µM",99.9% and 99.8%
same,inhibition,"[7]; measured here: with cisplatin IC20, at 5 µM",99.9%
same,inhibition,"[7]; single agent, at 5 µM",99.9%
same,inhibition,[8]; at 0.5 µM,94.7% (active) and 97.3% (active)
same,inhibition,"[8]; measured here: combination with BGB at IC20, at 0.5 µM",91% and 95.3%
same,inhibition,"[8]; measured here: combination with cisplatin at IC20, at 0.5 µM",96.7% and 99.1%
same,inhibition,[9]; at 0.5 µM,99.8% (active) and 99.9% (active)
same,inhibition,"[9]; measured here: combo with BGB at IC20, at 0.5 µM",99.8%
same,inhibition,"[9]; measured here: combo with cisplatin at IC20, at 0.5 µM",99.8% and 100%
same,inhibition,[10]; at 0.5 µM,97.4% (active) and 98.3% (active)
same,inhibition,"[10]; measured here: inhibition with BGB combination, at 0.05 µM",65.5% and 83.9%
same,inhibition,"[10]; measured here: inhibition with cisplatin combination, at 0.05 µM",79.2% and 89.7%
same,inhibition,[11]; at 0.5 µM,88.5% (active) and 90.2% (active)
same,inhibition,[11]; [21],99.4% and 104%
same,inhibition,[11]; [22],102% and 106%
same,inhibition,[12]; at 0.5 µM,71.3% (inactive) and 68.4% (inactive)
same,inhibition,"[12]; measured here: BGB combination, at 0.5 µM",57.2% and 55.5%
same,inhibition,"[12]; measured here: BGB combination, at 5 µM",70.4% and 77.6%
same,inhibition,"[12]; measured here: cisplatin combination, at 0.5 µM",73.2% and 67.4%
same,inhibition,"[12]; measured here: cisplatin combination, at 5 µM",84.8% and 85.1%
same,inhibition,"[13]; BGB combination, concentration series, at 5 µM",118% and 126%
same,inhibition,[13]; at 0.5 µM,106% (active) and 109% (active)
same,inhibition,"[13]; cisplatin combination, concentration series, at 5 µM",131% and 130%
same,inhibition,[14],102% (active) and 101% (active)
same,inhibition,[14]; measured here: combo with BGB IC20,105% and 103%
same,inhibition,[14]; measured here: combo with cisplatin IC20,101%
same,inhibition,[15]; at 0.5 µM,93.8% (active) and 102% (active)
same,inhibition,"[15]; cisplatin combination, at 0.5 µM",102% and 101%
same,inhibition,"[15]; cisplatin combination, at 5 µM",106%
same,inhibition,"[15]; measured here: BGB IC40 combination 0.05 uM, at 0.05 µM",99.6% and 96.6%
same,inhibition,"[15]; single agent, at 5 µM",106% and 108%
same,inhibition,[16]; at 0.5 µM,90.4% (active) and 89.4% (active)
same,inhibition,"[16]; cisplatin combo, at 5 µM",96% and 97.2%
same,inhibition,"[16]; measured here: BGB IC40 combination, at 0.05 µM",78.9% and 79.8%
same,inhibition,[16]; [21],92.6% and 90.7%
same,inhibition,"[16]; single agent, at 5 µM",96.6% and 90.8%
same,inhibition,[17]; at 0.5 µM,96% (active) and 96.3% (active)
same,inhibition,[17]; [19],97% and 96.3%
same,inhibition,[17]; [20],95.4% and 96.2%
same,inhibition,"[17]; single agent, at 0.05 µM",89.7% and 93.3%
same,inhibition,"[17]; single agent, at 5 µM",97.8% and 96.3%
